Assay results taken from the supplement of paper PMC7411054.
Where a name gives a salt, the structure may show the parent alone.

Key:
Assay in all cases: phenotypically active (imaging signature differs from DMSO and reproducible) at any of 0.3-9 uM (binary (1 = active, 0 = inactive)); higher = active
Details in all cases: treatment time: 24 h
[1] = system: A549-ACTB-RAB5A
Procedure, shortened: (§1)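 Two criteria together defined phenotypic activity: deviation and reproducibility. Deviation meant ≥3 of 4 wells beyond the 95th percentile of Euclidean distances in solvent control wells, and reproducibility meant a median replicate Pearson correlation above the 95th percentile of non-replicates. Wells had been treated for 24 h at 0.3, 1, 3 or 9 µM in fifteen gene-edited A549, HepG2 and WPMY1 reporter lines before live imaging.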

[2] = system: A549-CANX-COX4
Procedure, shortened: as §1

[3] = system: A549-GM130-SQSTM1
Procedure, shortened: as §1

[4] = system: A549-TP53BP1-CLTA
Procedure, shortened: as §1

[5] = system: A549-TUBA1B-RELA
Procedure, shortened: as §1

[6] = system: HepG2-ACTB-RAB5A
Procedure, shortened: as §1

[7] = system: HepG2-CANX-COX4
Procedure, shortened: as §1

[8] = system: HepG2-GM130-SQSTM1
Procedure, shortened: as §1

[9] = system: HepG2-TP53BP1-CLTA
Procedure, shortened: as §1

[10] = system: HepG2-TUBA1B-RELA
Procedure, shortened: as §1

[11] = system: WPMY1-ACTB-RAB5A
Procedure, shortened: as §1

[12] = system: WPMY1-CANX-COX4
Procedure, shortened: as §1

[13] = system: WPMY1-GM130-SQSTM1
Procedure, shortened: as §1

[14] = system: WPMY1-TP53BP1-CLTA
Procedure, shortened: as §1

[15] = system: WPMY1-TUBA1B-RELA
Procedure, shortened: as §1

Measured: phenotypically active

C[C@H](NCCc1ccc(O)cc1)[C@H](O)c1ccc(O)cc1 [ritodrine]
inactive: [1] 0 | [2] 0 | [3] 0 | [4] 0 | [5] 0 | [6] 0 | [7] 0 | [8] 0 | [9] 0 | [10] 0 | [11] 0 | [12] 0 | [13] 0 | [14] 0 | [15] 0

NS(=O)(=O)c1cc2c(cc1Cl)NC(C(Cl)Cl)NS2(=O)=O (stereo not given) [trichlormethiazide]
inactive: [1] 0 | [2] 0 | [3] 0 | [4] 0 | [5] 0 | [6] 0 | [7] 0 | [8] 0 | [9] 0 | [10] 0 | [11] 0 | [12] 0 | [13] 0 | [14] 0 | [15] 0

O=C(Nc1c(Cl)cncc1Cl)c1ccc(OC(F)F)c(OCC2CC2)c1 [roflumilast]
inactive: [1] 0 | [2] 0 | [3] 0 | [4] 0 | [5] 0 | [6] 0 | [7] 0 | [8] 0 | [9] 0 | [10] 0 | [11] 0 | [12] 0 | [13] 0 | [14] 0 | [15] 0

CCOC(=O)C(C)(C)Oc1ccc(Cl)cc1 [Clofibrate]
inactive: [1] 0 | [2] 0 | [3] 0 | [4] 0 | [5] 0 | [6] 0 | [7] 0 | [8] 0 | [9] 0 | [10] 0 | [11] 0 | [12] 0 | [13] 0 | [14] 0 | [15] 0

CCCC(CCC)C(=O)O [Valproic acid, sodium salt]
inactive: [1] 0 | [2] 0 | [3] 0 | [4] 0 | [5] 0 | [6] 0 | [7] 0 | [8] 0 | [9] 0 | [10] 0 | [11] 0 | [12] 0 | [13] 0 | [14] 0 | [15] 0

NCCc1ccc(O)c(O)c1 [dopamine]
inactive: [1] 0 | [2] 0 | [3] 0 | [4] 0 | [5] 0 | [6] 0 | [7] 0 | [8] 0 | [9] 0 | [10] 0 | [11] 0 | [12] 0 | [13] 0 | [14] 0 | [15] 0

CCOC(=O)[C@H](CCc1ccccc1)N[C@H]1CCc2ccccc2N(CC(=O)O)C1=O [benazepril]
inactive: [1] 0 | [2] 0 | [3] 0 | [4] 0 | [5] 0 | [6] 0 | [7] 0 | [8] 0 | [9] 0 | [10] 0 | [11] 0 | [12] 0 | [13] 0 | [14] 0 | [15] 0

CCN(c1ccccc1)c1cc(NC)[n+](C)c(C)n1
inactive: [1] 0 | [2] 0 | [3] 0 | [4] 0 | [5] 0 | [6] 0 | [7] 0 | [8] 0 | [9] 0 | [10] 0 | [11] 0 | [12] 0 | [13] 0 | [14] 0 | [15] 0

COc1ccc2c3c1O[C@H]1C[C@@H](O)C=C[C@@]31CCN(C)C2 [galantamine]
inactive: [1] 0 | [2] 0 | [3] 0 | [4] 0 | [5] 0 | [6] 0 | [7] 0 | [8] 0 | [9] 0 | [10] 0 | [11] 0 | [12] 0 | [13] 0 | [14] 0 | [15] 0

CO[C@@]12[C@H](COC(N)=O)C3=C(C(=O)C(C)=C(N)C3=O)N1C[C@@H]1N[C@@H]12 [mitomycin]
inactive: [1] 0 | [2] 0 | [3] 0 | [4] 0 | [5] 0 | [6] 0 | [7] 0 | [8] 0 | [9] 0 | [10] 0 | [11] 0 | [12] 0 | [13] 0 | [14] 0 | [15] 0

C[C@]12CC[C@@H]3c4ccc(O)cc4CC[C@H]3[C@@H]1CC[C@@H]2O [estradiol]
inactive: [1] 0 | [2] 0 | [3] 0 | [4] 0 | [5] 0 | [6] 0 | [7] 0 | [8] 0 | [9] 0 | [10] 0 | [11] 0 | [12] 0 | [13] 0 | [14] 0 | [15] 0

CC(C)N(CCC(=O)c1ccc2ccccc2c1)Cc1ccccc1
inactive: [1] 0 | [2] 0 | [3] 0 | [4] 0 | [5] 0 | [6] 0 | [7] 0 | [8] 0 | [9] 0 | [10] 0 | [11] 0 | [12] 0 | [13] 0 | [14] 0 | [15] 0

CCc1nn(CCCN2CCN(c3cccc(Cl)c3)CC2)c(=O)n1CCOc1ccccc1 [nefazodone]
inactive: [1] 0 | [2] 0 | [3] 0 | [4] 0 | [5] 0 | [6] 0 | [7] 0 | [8] 0 | [9] 0 | [10] 0 | [11] 0 | [12] 0 | [13] 0 | [14] 0 | [15] 0

CCc1c(C)[nH]c2c1C(=O)C(CN1CCOCC1)CC2 (stereo not given) [molindone]
inactive: [1] 0 | [2] 0 | [3] 0 | [4] 0 | [5] 0 | [6] 0 | [7] 0 | [8] 0 | [9] 0 | [10] 0 | [11] 0 | [12] 0 | [13] 0 | [14] 0 | [15] 0

O=c1ncccn1[C@@H]1O[C@H](CO)[C@@H](O)[C@H]1O [Zebularine]
inactive: [1] 0 | [2] 0 | [3] 0 | [4] 0 | [5] 0 | [6] 0 | [7] 0 | [8] 0 | [9] 0 | [10] 0 | [11] 0 | [12] 0 | [13] 0 | [14] 0 | [15] 0

CC1(C)CCC(c2ccc(Cl)cc2)=C(CN2CCN(c3ccc(C(=O)NS(=O)(=O)c4ccc(N[C@H](CCN5CCOCC5)CSc5ccccc5)c(S(=O)(=O)C(F)(F)F)c4)cc3)CC2)C1 [navitoclax]
inactive: [1] 0 | [2] 0 | [3] 0 | [4] 0 | [5] 0 | [6] 0 | [7] 0 | [8] 0 | [9] 0 | [10] 0 | [11] 0 | [12] 0 | [13] 0 | [14] 0 | [15] 0

CO[C@H]1C=CO[C@@]2(C)Oc3c(C)c(O)c4c(O)c(c5c(nc6cc(C)ccn65)c4c3C2=O)NC(=O)C(C)=CC=C[C@H](C)[C@H](O)[C@@H](C)[C@@H](O)[C@@H](C)[C@H](OC(C)=O)[C@@H]1C [Rifaximin]
inactive: [1] 0 | [2] 0 | [3] 0 | [4] 0 | [5] 0 | [6] 0 | [7] 0 | [8] 0 | [9] 0 | [10] 0 | [11] 0 | [12] 0 | [13] 0 | [14] 0 | [15] 0

O=P(O)(O)C(O)(Cn1ccnc1)P(=O)(O)O [zoledronic-acid]
inactive: [1] 0 | [2] 0 | [3] 0 | [4] 0 | [5] 0 | [6] 0 | [7] 0 | [8] 0 | [9] 0 | [10] 0 | [11] 0 | [12] 0 | [13] 0 | [14] 0 | [15] 0

Cc1ccc(Cl)c(Nc2ccccc2C(=O)O)c1Cl [meclofenamic-acid]
inactive: [1] 0 | [2] 0 | [3] 0 | [4] 0 | [5] 0 | [6] 0 | [7] 0 | [8] 0 | [9] 0 | [10] 0 | [11] 0 | [12] 0 | [13] 0 | [14] 0 | [15] 0

C#C[C@]1(O)CC[C@H]2[C@@H]3CCc4cc(OC5CCCC5)ccc4[C@H]3CC[C@@]21C [quinestrol]
inactive: [1] 0 | [2] 0 | [3] 0 | [4] 0 | [5] 0 | [6] 0 | [7] 0 | [8] 0 | [9] 0 | [10] 0 | [11] 0 | [12] 0 | [13] 0 | [14] 0 | [15] 0

CN(C)CC/C=C1\c2ccccc2COc2ccc(CC(=O)O)cc21 [olopatadine]
inactive: [1] 0 | [2] 0 | [3] 0 | [4] 0 | [5] 0 | [6] 0 | [7] 0 | [8] 0 | [9] 0 | [10] 0 | [11] 0 | [12] 0 | [13] 0 | [14] 0 | [15] 0
